Screening results: PubChem, National Center for Advancing Translational Sciences (NCATS)
Sampled rows, rich in hits. Any-hit rate of the full collection: about 12%.
NS1 function inh: blocks influenza NS1 protein function | Potency, µM (highest dose often 46.1 µM), inactives show at the top dose activity, positive = more growth | 0.4% of 270,000 active | AID 2326; further: potency means the concentration at half of the fitted maximal effect; actives are rising curves; nearly all actives have a fitted effect of over 50% in size
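Recovery from NS1-induced slow growth read by OD600 in budding yeast switched to galactose assay medium (pH 6.0, -URA) at 1:100 dilution. Compound 23 nl per well; the matching strain lacking NS1 serves as control.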
Shiga inhibitor: blocks Shiga toxin action in Vero cells; AID 2315; Vero cells, Shiga toxin protein synthesis inhibition reporter; inhibition, % at 38.7 µM; 9.2% of 290,000 active; in the data active means inhibition mostly above about 28%, no sharp cut-off; inactive means mostly below about 43%; further: 0% is about no effect
Cycloheximide cs: counter-screen for Shiga toxin inhibitors: cycloheximide protein synthesis inhibition; cell reporter, cycloheximide protein synthesis inhibition counterscreen; max response, %; 12% of 300,000 active; AID 2314; in the data active means max response mostly above about 13%, no sharp cut-off; inactive means mostly below about 14%; further: read at 38.3 µM for the half of the compounds with a filed dose; 0% is about no effect
SARS PLpro yeast: inhibitors of SARS-CoV papain-like protease in yeast; Potency, µM (highest dose often 32.9 µM), without a hit: at the top dose activity, positive = growth rescue, actives largely listed as activators; 0.19% of 330,000 active; S. cerevisiae expressing SARS-CoV PLpro, growth rescue; further: potency means the concentration at half of the fitted maximal effect; 0% is about no effect; nearly all actives have a fitted effect of over 55% in size
NS1 inh valid: influenza NS1 function inhibition validation. shares compounds with NS1 function inh. influenza NS1 function cell assay, 15-point titration. activity change, negative = inhibition, % at 32.9 µM. 1,400 tested, under 10 active; further: 0% is about no effect
PR8 titer: reduces influenza A/PR/8/34 replication in MDCK cells; shares compounds with NS1 function inh; AID 504647; MDCK infected influenza A/PR/8/34, virus titer TCID50; active compounds read low; virus titer (log TCID50), log10 TCID50 at 5 µM; 30% of 95 active; call rule not given here
Starred values were filed as active, the others as inactive; i = inactive; ? = inconclusive; nt = not tested or not shown. Unless noted, the call rests on the fitted dose curve.

SMILES | NS1 function inh | Shiga inhibitor | Cycloheximide cs | SARS PLpro yeast | NS1 inh valid | others
COCCNc1c(-c2ccc(OC)c(OC)c2)nc2ccc(Cl)cn12 | -2% | -11 | -5 | 2% | nt
COc1cccc2c1OC[C@@H](CO)[C@H]2N(C)C(=O)Nc1ccc(Cl)cc1Cl | 5% | -3 | -4 | -6% | nt
COCCn1nnnc1C(c1ccccc1)N1CCN(Cc2ccc3c(c2)OCO3)CC1 (centres undefined) | 4.5µM* | -16 | -6 | 0% | -4
Nc1ccc(N2CCN(c3cccc(Cl)c3)CC2)cc1 | ? | 21 | 15 | 4% | nt
O=C(N/N=C/C=C\c1ccccc1[N+](=O)[O-])c1cc(-c2ccccc2)nc2ccccc12 | 7.1µM* | 17 | 1 | -1% | 11
COc1ccc(N2CCN(C(=O)c3ccc(NS(=O)(=O)c4ccccc4)cc3)CC2)cc1 | 13µM* | 35 | 20* | -11% | -18
CCOc1ccc(NC(=O)CN(C)C(=O)CSC(C)C(=O)Nc2cc(C)on2)cc1OCC (centres undefined) | 14% | 10 | 3 | 5% | nt
COc1cc(Cl)ccc1OCc1cc(C(=O)N2CCCCC2c2cccnc2)no1 (centres undefined) | 3.2µM* | 32 | 17* | -48% | ?
O=C(COc1ccc(Cl)cc1)NNC(=O)c1ccccc1C(=O)O | 12% | -21 | -4 | -2% | nt
Cc1ccc(OCCNC(=O)C(=O)NCc2ccco2)cc1 | -3% | -19 | -3 | -1% | nt
O=C(CSc1nc(-c2ccccc2)c(-c2ccccc2)[nH]1)N1CCN(S(=O)(=O)c2ccccc2)CC1 | 3.5µM* | -5 | -2 | 9% | 12
CCC(C=C[C@@H]1OC(=O)C=C[C@H]1C)=C[C@H](C)CC=CC(C)=C[C@@H](C)C(=O)[C@@H](C)[C@H](O)[C@@H](C)CC(C)=CC(=O)O | nt | i | 6 | nt | nt
Nc1cc(=O)[nH]n1C1CCN(c2ccccc2)CC1 | 14µM* | 3 | -4 | 18% | 27
O=C1CC(c2ccc3c(c2)OCO3)c2cc(O)ccc2O1 (centres undefined) | nt | i | -1 | nt | nt
CCN(CC)S(=O)(=O)c1ccc(N/N=C(\C)c2ccncc2)nc1 | -8% | 3 | -6 | -3% | nt
O=C1CCCCC1C(=O)c1cn(-c2ccc(Cl)c(Cl)c2)nn1 (centres undefined) | nt | 16 | 11 | -1% | nt
CN(C)/C=C/C(=O)c1nnn(C2CCCCC2)c1NC1CCCCC1 | 7.9µM* | 8 | 9 | 0% | ?
CCOC(=O)c1ccc(N2C(=O)c3n[nH]c(C)c3C2c2ccc(OC)cc2OC)cc1 (centres undefined) | 5µM* | -2 | -2 | 10% | -9
CCOc1ccccc1NS(=O)(=O)c1cccc2nsnc12 | 3% | -6 | -4 | -3% | nt
COc1cc(C2CC(=O)Oc3cc(C)c(Cl)cc32)cc(OC)c1OC (centres undefined) | nt | i | 15 | nt | nt
CN(C)S(=O)(=O)c1ccc(NC(=O)COc2ncnc3c2cnn3-c2ccccc2)cc1 | 8% | -17 | 1 | 5% | nt
Cc1nc2c(ccc3nc(NC(=O)c4ccc5c(c4)OCCO5)sc32)s1 | ? | 43 | 45* | -8% | -30
O=C(NC(c1ccccc1)c1ccccc1)c1ccc(=O)[nH]n1 | 4% | -14 | -3 | -1% | nt
c1ccc(OCc2nn3c(-c4ccncc4)nnc3s2)cc1 | -34% | -11 | 10 | 8% | nt
CCOc1ccc(-c2cn(-c3ccccc3OC)c(=S)[nH]2)cc1 | ? | 52* | 18* | 1% | -34
SMILES | NS1 function inh | Shiga inhibitor | Cycloheximide cs | SARS PLpro yeast | NS1 inh valid | others
Cc1cc(C)c2c(n1)sc1c(-c3ccccc3)c(C#N)c(N)nc12 | 4.5µM* | 21 | -3 | -2% | 2
Cc1ccc2nc(N3CCN(C)CC3)c(C#N)cc2c1 | 6.3µM* | 53 | 33* | -4% | 0
Cc1ccc(/C=N/N2CCN(C3c4ccccc4-c4ccccc43)CC2)o1 | ? | 25 | 9 | -1% | nt
COc1ccccc1NS(=O)(=O)c1cccc(NC(=O)c2cncc(Br)c2)c1 | nt | nt | nt | 2% | nt
CCOC(=O)N1CCN(S(=O)(=O)N2CCCC(C(=O)NCCCN3CC(C)CC(C)C3)C2)CC1 (centres undefined) | ? | -8 | -4 | 8% | -4 | PR8 titer=6*
CCOc1ccc(C2=Nc3ccc(Br)cc3C(c3ccc(N4CCOCC4)cc3)=NN2)cc1 | ? | 56* | 44* | -5% | -7
CC(=O)N1CCC(C(=O)Nc2ccc3c(c2)CCC3)CC1 | 3% | -16 | -3 | -6% | nt
CCN(CC)C(=O)CSc1nc2[nH]ncc2c(=O)[nH]1 | nt | -7 | -4 | 5% | nt
N#C/C(=C\c1ccc(O)c(O)c1)C(=O)Nc1cccc2ncccc12 | 13% | -5 | -1 | ? | nt
O=C(O)c1ccc(NS(=O)(=O)c2cc(Cl)sc2Cl)cc1 | 4% | -17 | -1 | 0% | nt
CN(C)c1ccc(/C=N/NC(=O)c2ccc(CN3C(=O)c4cccc5cccc3c45)cc2)cc1 | 4.5µM* | 23 | 8 | 27% | 5
Cc1c(Cl)cccc1NC(=O)CSc1nncn1-c1ccccn1 | ? | -4 | -3 | 0% | 0 | PR8 titer=8.5
Nc1c(C(=O)NCc2ccco2)sc2nc(N3CCOCC3)c3c(c12)CCCC3 | 25µM* | -2 | -1 | 0% | 0
CCOC(=O)c1ccc(S(=O)(=O)NCC(c2ccc(N(C)C)cc2)c2c[nH]c3ccccc23)cc1 (centres undefined) | 8.9µM* | 15 | 2 | -19% | ?
COc1ccc(CCNC(=O)c2ccccc2NS(=O)(=O)c2cc(C(=O)O)ccc2OC)cc1 | ? | -6 | -4 | 1% | 2
Cc1cc(NC(=O)CSc2nnc(-c3cccs3)n2N)no1 | ? | -17 | -3 | 9% | -7
CCOc1ccc(S(=O)(=O)N2CCC(C(=O)N3CCCCCC3)CC2)cc1C | -9% | 5 | -2 | -8% | nt
c1ccc(C(c2nnnn2Cc2ccco2)N2CCN(c3nc4ccccc4s3)CC2)cc1 (centres undefined) | 13µM* | 58* | 31* | 13% | -19
O=C1c2ccccc2C(=O)N1c1ccc(Cc2ccc(N3C(=O)c4ccccc4C3=O)cc2)cc1 | -3% | nt | nt | nt | nt
COc1ccccc1/C=C1\CCCC2=C1Nc1nnnn1C2c1ccccc1OC (centres undefined) | ? | 8 | -3 | 15% | ? | PR8 titer=8.5
Cn1c(=O)c(=O)n(C)c2cc(S(=O)(=O)N3CC(=O)N(CCc4ccccc4)C(=O)C3)ccc21 | 2% | -8 | 0 | 0% | nt
Cc1cc(C(=O)N[C@@H](c2ccccc2)[C@]2(C)C[C@H]2[C@@H](C)C(=O)Nc2ccc3ccccc3c2)no1 | 11µM* | 24 | -2 | ? | 12
COc1ccc(Cc2noc(CN(C)Cc3cccc(-n4cccn4)c3)n2)cc1OC | -7% | -17 | -1 | -1% | nt
O=C(CSc1cn(CC(=O)N2CCOCC2)c2ccccc12)N1CCOCC1 | ? | -7 | 2 | 13% | 6
CCCn1c(C)nc2c(c1=O)c1nc3ccccc3nc1n2CCC1=CCCCC1 | 2µM* | 2 | -3 | 5% | ?
